Experimental findings from PubChem BioAssay (Tox21) are described below.

The source made the active and inactive calls. A call without a number means that no potency is given here. The call rests on the fitted dose curve; in most records, active means well fitted activation curve with a large enough effect in the repeat runs; inconclusive means weak or mixed curves; inactive means flat fitted curve, though single readings scatter.

The test is described as follows: Caspase-3/7 induction in CHO-K1 cells by small molecules, qHTS assay (AID 1346980). Further: nearly all actives have a fitted effect of over 15% in size. Conditions: CHO-K1 caspase-3/7 induction, Caspase-Glo luminescence, 17 h; series mostly up to 92.4 µM. From the text:
National Center for Advancing Translational Sciences [NCATS]
NIH Chemical Genomics Center [NCGC]
U.S. Environmental Protection Agency [EPA]
National Institutes of Environmental Health Sciences [NIEHS]
National Toxicology Program [NTP]
Apoptosis is a process of programmed cell death and plays a central role in the development of multicellular organisms. It is a highly regulated process and induces cell death by activating caspases, which are the members of cysteine aspartic acid-specific protease (caspase) family. Caspases involved in apoptosis are classified by their mechanism of action as initiator caspases (caspase-2, -8, -9 and -10) and executioner caspases (caspase-3, -6, and -7). Inhibition of apoptosis results in number of cancers, autoimmune diseases, inflammatory diseases and viral infection. To identify small molecule compounds that induce apoptosis, a homogeneous, luminescent Caspase-Glo 3/7 assay was used. Wild type CHO-K1 cells were used to screen Tox21 libraries for identifying caspase-3/7 activity inducers.
CHO-K1 cells were dispensed at 1,500 per well in 5uL of culture medium into white solid bottom 1536-well plates (Corning Life Sciences, Corning, NY) using a Multidrop Combi (Thermo Scientific, Waltham, MA) dispenser. The assay plates were incubated at 37 C and 5% CO2 for 5hr, and then 23nL of compounds dissolved in DMSO and positive control were transferred using a Pintool station (Wako, San Diego, CA). The assay plates were incubated at 37C and 5% CO2 for 17hr. For caspase-3/7 activity read, 4uL of Caspase-Glo 3/7 reagent (Promega Corporation, Madison, WI) was added to each well of the assay plates using Flying Reagent Dispenser (FRD, Aurora Discovery, San Diego, CA) and incubated the assay plates at room temperature for 30min. The luminescence signal was quantified using a ViewLux plate reader (Perkin Elmer, Shelton, CT).
On the technique in general: Quantitative high-throughput screening tests each substance at several concentrations.
Take `[O-]/[N+](=N\O)c1ccccc1`: the Potency entry is “inactive”. With `O=C(O)CCCCCCCCCCCC(=O)O`, the Potency result is “inactive”.

In the case of `C[C@]12C=CC(=O)C=C1CC[C@H]1[C@@H]3C[C@@H](O)[C@](O)(C(=O)CO)[C@@]3(C)C[C@H](O)[C@@]12F`, the Potency entry was “inactive”. Take `Brc1nc2ccccc2s1`: the Potency result was “inactive”.

Regarding `CN(Cc1cnc2nc(N)nc(N)c2n1)c1ccc(C(=O)N[C@@H](CCC(=O)O)C(=O)O)cc1`, the Potency entry is “inactive”.

In the case of `CC(=O)Oc1ccc(C(c2ccc(OC(C)=O)cc2)c2ccccn2)cc1`, the Potency entry was “inactive”. `CC(=O)Oc1c(C)c(C)c2c(c1C)CC[C@@](C)(CCC[C@H](C)CCC[C@H](C)CCCC(C)C)O2`: the Potency result is “inactive”. For `Cc1ccc(N)c([N+](=O)[O-])c1` the value was “inactive”; for `Cc1ccc(S(=O)(=O)O)cc1C`, “inactive”. For `CCC(=O)O[C@H]1[C@H](O[C@@H]2[C@@H](C)[C@H](O[C@H]3C[C@@](C)(OC)[C@@H](O)[C@H](C)O3)[C@@H](C)C(=O)O[C@H](CC)[C@@](C)(O)[C@H](O)[C@@H](C)C(=O)[C@H](C)C[C@@]2(C)O)O[C@H](C)C[C@@H]1N(C)C` the value was “inactive”; for `CC/C=C\C/C=C\C/C=C\CCCCCCCC(=O)O`, “inactive”. With `COc1ccc(-c2coc3cc(O)cc(O)c3c2=O)cc1`, the Potency result was “inactive”. Under `C[C@]12CC[C@@H]3c4ccc(O)cc4CC[C@H]3[C@@H]1CC[C@@H]2O` stands “inactive”; under `NCCOCCO`, “inactive”. For `OCCNCCO` the value was “inactive”; for `COC(=O)C(C)Oc1ccc(Oc2ncc(C(F)(F)F)cc2Cl)cc1` (stereo not given), “inactive”; for `C=CCNCC=C`, “inactive”. Take `CC(C)=CCO`: the Potency result was “inactive”. For `CC(=O)O[C@]1(C(C)=O)CC[C@H]2[C@@H]3C=C(C)C4=CC(=O)CC[C@]4(C)[C@H]3CC[C@@]21C`, the Potency result is “inactive”.

Regarding `O=C1CCc2ccccc2O1`, the Potency entry was “inactive”. Under `c1ccc2cc3ccccc3cc2c1` stands “inactive”; under `Cc1ccc([N+](=O)[O-])c(C)c1`, “inactive”.

For `CCCCCCC(C)O` (stereo not given), the Potency entry is “inactive”.

Regarding `Nc1ccc2c(O)cc(S(=O)(=O)O)cc2c1`, the Potency entry is “inactive”.

Consider `CCCCCC1C(=O)CCC1CC(=O)OC` (stereo not given), for which the Potency result was “inactive”. For `O=[Se](O)O` the value was “inactive”.

Consider `C=CN1CCCC1=O`, for which the Potency entry is “inactive”. Under `O=C(O)COCCN1CCN(C(c2ccccc2)c2ccc(Cl)cc2)CC1` (stereo not given) stands “inactive”.

`CC1(C)O[C@@H]2C[C@H]3[C@@H]4C[C@H](F)C5=CC(=O)C=C[C@]5(C)[C@@]4(F)[C@@H](O)C[C@]3(C)[C@]2(C(=O)CO)O1`: the Potency result is “inactive”. For `CCCCCCOCCOCCO` the value was “inactive”; for `CC1(C)C(C=C(Cl)Cl)C1C(=O)OCc1cccc(Oc2ccccc2)c1` (stereo not given), “inactive”; for `C=C1C[C@H]2[C@@H]3C=C(C)C4=CC(=O)CC[C@]4(C)[C@H]3CC[C@]2(C)[C@@]1(OC(C)=O)C(C)=O`, “inactive”. For `CN(C)/N=N/c1nc[nH]c1C(N)=O` the value was “inactive”; for `CCC/C=C/C=O`, “inactive”. For the compound `Nc1ccc(N)c(Cl)c1`, the Potency entry is “inactive”. Under `O=C(O)c1ccc(O)cc1` stands “inactive”. Under `Oc1c(Cl)ccc(Cl)c1Cl` stands “inactive”. Under `CC(C)(C)c1cccc(C(C)(C)C)c1O` stands “inactive”. Regarding `Clc1ccc(Sc2cc(Cl)c(Cl)cc2Cl)cc1`, the Potency entry is “inactive”.

Turning to `CCCCCCCCCCCCCO`, the Potency result is “inactive”.
